Measurements: PubChem BioAssay AID493083 (Broad Institute, 2011)
In all, about 2,400 compounds went through this assay and about 95 (4%) were called active. Another 3% or so got no clear call; they are omitted.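 The calls were made as follows: active = compounds lowering signal whose fitted AC50 is at most ten times the top tested dose; inconclusive = flat fit with moderate inhibition, or poor curve fit; inactive = the rest.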 These entries were drawn from the full list. Results with a measured potency or affinity are listed apart.

Experiment: decrease of heat-induced HSF-1 GFP reporter, dose response, NIH3T3 R4 cells, GFP/RFP, cherry-pick, set 3 (AID 493083);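 also: 0% = neutral control wells and -100% = didemnin B positive control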
Details: NIH3T3 R4 HSF-1 GFP reporter, heat shock, 48 h; series mostly up to 19.5 µM; activity change, negative = inhibition: at the top concentration

Activity change, negative = inhibition, inactive:
NS(=O)(=O)c1ccc(CCNC(=O)c2ccc(C#CC3(O)CCCCC3)cc2)cc1 -11%, COc1cccc(/C=N/NC(=O)c2cnccn2)c1 -11.7%, CC1CCN(CC(=O)c2cccs2)CC1 -0.687%, N/C(=N\OC(=O)Cc1ccccc1[N+](=O)[O-])c1cccnc1 -2.18%, Cc1ccc(S(=O)(=O)c2ccc(Oc3ccccc3)cc2)cc1 6.62%, COc1cc(NS(=O)(=O)c2ccc(C)cc2)c2ncccc2c1 152%, O=C(Cc1ccc(O)cc1)NC1CCCCCC1 2.64%, Fc1ccc(-c2nc3c(-c4ccc(Cl)cc4)cnn3cc2CCN2CCOCC2)cc1 6.99%, COc1ccc(-n2cc([N+](=O)[O-])c(=O)c3ccc(Cl)cc32)cc1 -4.31%, O=[N+]([O-])c1ccc(O)c(C=Nc2ccc3oc(Cc4ccc(Cl)cc4)nc3c2)c1 2.32%, CC(=O)c1ccc(OCC(O)CN2CCN(Cc3ccc4c(c3)OCO4)CC2)cc1 (configuration not stated) -11.3%, COc1ccc(C(=O)NC(=S)NNC(=O)c2ccco2)cc1 -5.87%, CNC(=S)N(CCc1c(C)[nH]c2ccc(C)cc12)Cc1cc(OC)c(OC)c(OC)c1 6.85%, CC1CCC2(CC1)N=C(N)Nc1nc3ccccc3n12 (configuration not stated) 22.7%, COc1ccc(C(=O)NNC(=O)c2ccccn2)cc1 1.89%, COc1ccc(OC)c(-c2cc(C(=O)N/N=C/c3cc(OC)c(OC)cc3OC)c3ccccc3n2)c1 6.57%, CC(C)Nc1nnc(Sc2ccc(Cl)cc2[N+](=O)[O-])s1 6.78%, Cc1ccc2nc(CSc3nc(C)ccc3C#N)[nH]c2c1 5.73%, CC(/C=C/c1ccc2c(c1)OCO2)=N/NC(=O)c1ccncc1 25.8%, COCCN(C(=S)Nc1c(C)cccc1C)C(C)c1cccnc1 (configuration not stated) -2.92%, COCCCn1c(-c2ccco2)nc2ccccc2c1=O -0.204%, N#Cc1c(N)n(-c2ccccc2N)c2nc3ccccc3nc12 -3.31%, COc1ccccc1C(=O)NCC(=O)N/N=C/c1ccc2c(c1)OCO2 3.39%, NS(=O)(=O)c1ccc(NC2=CC(=O)C(=O)c3ccccc32)cc1 -26%, CN(Cc1nc(-c2ccccc2)no1)C(=O)c1ccc2c(c1)OCO2 2.75%, COc1cccc(-c2c(NC(C)=O)n(C)c3ccccc3c2=O)c1 -3.87%, COc1ccc(NC(=O)c2cc(CN3C(=O)c4ccccc4C3=O)ccc2OC)cn1 3.72%, COc1ccc(/C=N/NC(=O)c2cc(-c3cccn3C)n[nH]2)cc1OC 1.97%, C=CCn1c(CCCNC(=O)C(C)(C)C)nc2ccccc21 5.13%, Cc1ccc(NC(=S)NC2CC3CCC(C2)N3Cc2ccco2)cc1C (configuration not stated) 2.77%, COc1ccc(N2CCN(C(=O)c3ccc(NS(=O)(=O)c4ccccc4)cc3)CC2)cc1 21.2%, COC(=O)c1cc2ccsc2n1Cc1nc(-c2ccc(Cl)cc2)oc1C 3.21%, COc1ccccc1/C=C/CN1CCC(Oc2cc(C(=O)NC3CC3)ccc2OC)CC1 7.7%, CC(NO)/C(=N\O)c1cccs1 (configuration not stated) 1.92%, COC(=O)C1=C(C(=O)OC)[C@@H]2N(C)c3ccccc3[C@@]23C[C@@H](C(=O)OC)N(C(=O)CC(C)C)C3=N1 0.888%, CCN1CCN(CCNC(=O)CCCCCn2c(=O)[nH]c3cc(C(=O)OC)ccc3c2=O)CC1 -7.53%, O=C(COC(=O)c1ccccc1SCC(=O)N1CCCC1)NC1CCS(=O)(=O)C1 (configuration not stated) 1.73%, Cc1ccc(S(=O)(=O)N2CCCC(C(=O)NCCc3ccc4c(c3)OCO4)C2)cc1 (configuration not stated) 13.8%, FC(F)Oc1ccc(NC(=S)NNc2ccnc3cc(Cl)ccc23)cc1 39.7%, Cc1ccc(-n2ncc(Br)c(Br)c2=O)cc1 -70.3%, CCc1ccc(C(=O)Cn2ncc(Cl)c(Cl)c2=O)cc1 -74.6%, CCCCCn1c(SCC(=O)CC(=O)OCC)nc2cc(C(=O)N3CCC(C(N)=O)CC3)ccc2c1=O -1.23%, CC(=O)Nc1cc[n+](C(C)C(=O)c2ccccc2)cc1 (configuration not stated) -10.5%, COc1cccc(-n2ccnc2SCC(=O)Nc2ccccc2F)c1 9.89%, O=C(CCc1ccccc1)Nc1cccc([N+](=O)[O-])c1 9.15%, O=C(NN=C1CCCCCCCCCCC1)c1ccccc1F 4.34%, COc1ccc(-n2nc(C(=O)NCC(=O)NCc3ccccc3OC)c3ccccc3c2=O)c(OC)c1 -1.43%, O=C(NC1CCCCC1)C(c1ccco1)N(C(=O)c1csnn1)c1ccc(Cl)cc1 (configuration not stated) 0.074%, CCC(C)NC(=O)C1(C)CCC(=O)N1Cc1ccccc1OC (configuration not stated) -0.568%, O=C(O)CSc1nc(-c2ccccc2)nc2c1oc1ccccc12 -7.46%, CNC(=O)c1ccsc1NC(=O)c1ccc(Cl)s1 -0.254%, Cc1ccc(OCC(=O)NCCNC(=O)c2ccco2)cc1C -0.642%, CCCCn1c(SCC(=O)NCc2ccco2)nc2c(sc3ccccc32)c1=O -2.75%, O=C(CCl)N1N=C(c2cccs2)CC1c1ccco1 (configuration not stated) 111%, COc1ccc(C2=NN(S(C)(=O)=O)C(c3cccs3)C2)cc1OC (configuration not stated) 0.996%, COc1c([N+](=O)[O-])c(=O)oc2ccccc12 -1.45%, Cn1c(=O)c2ccccc2n(Cc2ccccc2Cl)c1=O 62.4%, C/C(=N\NC(=O)c1nnn(-c2nonc2N)c1C(C)C)c1ccncc1 -3.27%, COc1ccc(/C=N/NC(=O)Nc2cccc3nsnc23)cc1OC 12.9%, COc1ccc(CNC(C)CCc2ccccc2)cc1 (configuration not stated) -3.43%, CCOc1ccc(NC(=O)CN(C)C(=O)c2ccc(N3CCCC3)c([N+](=O)[O-])c2)cc1OCC 4.14%, COc1cccc(N2CCN(C(=S)Nc3cc(C)cc(C)c3)CC2)c1 -4.49%, CC(CCCC(C)(C)O)NC(=O)c1ccc2oc(CCc3ccccc3)nc2c1 (configuration not stated) 1.71%, COc1ccc(NC(=O)CCc2nnc3ccc(N4CCC(C)CC4)nn23)cc1OC -0.697%, O=C(O)c1cccc(NC(=S)N/N=C/c2cccnc2)c1 -3.91%, CCc1cccc2c(C(=O)COC(=O)c3ccc([N+](=O)[O-])s3)c[nH]c12 4.77%, CNC(=S)N/N=C/c1ccc(-c2cccc(C(=O)O)c2)o1 -2.88%, CCOc1ccc(NC(=O)CCCNC(=O)Cn2cnc3sc(C)c(C)c3c2=O)cc1 -1.07%, CCC(=O)n1nc(-c2cccnc2)nc1NCc1cccs1 -3.19%, COc1ccc(N=Cc2c(O)ccc3ccccc23)cc1 69.2%, O=C1CCCN1CCC1CCN(C(=O)Nc2ccccc2)CC1 -0.501%, CC(C)CCNC(=O)c1ccc2c(SCC(=O)O)c3c(nc2c1)CCC3 -3.07%, COc1ccc(OC)c(NC(=O)C2CCCN(S(=O)(=O)c3c(C)nn(C)c3C)C2)c1 (configuration not stated) -0.401%, O=C(NCc1ccncc1)C(=O)Nc1nc(C23CC4CC(CC(C4)C2)C3)cs1 33.4%, Cc1cccc(C)c1NC(=O)c1cccnc1 -2.88%, COc1ccc(C)c2sc(NC(=O)C3=COCCO3)nc12 -4.67%, Cc1ccc(N2C(=O)N(CC(=O)NC(N)=O)C(=O)C2C)cc1 (configuration not stated) -1.14%, COc1cccc(Nc2ccc(C(=O)O)cc2N)c1 -0.631%, Cn1c(=O)c2c(ncn2CC(=O)Nc2cccc(S(=O)(=O)Nc3ccccc3F)c2)n(C)c1=O 8.04%, C/C(=N\NC(=O)c1c(C)nc2ccccn12)c1ccc(C(C)(C)C)cc1 8.05%, CCOC(=O)c1c(N2CCCCC2)c2ccccc2[nH]c1=O 2.34%, CCOC(=O)c1c(C)[nH]c(C)c1S(=O)(=O)NCCc1cccs1 3.28%, CC(C)(C)c1ccc(/C=N/N2C(=O)CSC2=S)cc1 -1.35%, NNC(=S)Nc1ccccc1Cl -2.15%, O=C(NCCN1CCCCC1)Nc1ccccc1Cl -12.4%, CC(C)C(=O)Nc1cccc(-c2nc3ncccc3o2)c1 -3.12%, CC(=O)Nc1nn(C)c2nc(C)cc(C)c12 -7.96%, Cc1cc(C)c(NC(=O)Nc2ccc3c(c2)OCO3)c(C)c1 10.5%, O=C(/C(=C(\[O-])c1ccccc1)[n+]1ccc2ccccc2c1)c1ccc([N+](=O)[O-])cc1 -3.91%, CCOC(=O)Cc1cnc(NC(=O)c2ccccc2)s1 14.6%, CCOC(=O)c1sc(NC(=O)Nc2ccccc2F)nc1C 2.48%, N#Cc1cccc(C#N)c1Oc1ccc(S(=O)(=O)Nc2ccc(Cl)cc2)cc1 27.6%, CCOC(=O)CCCNS(=O)(=O)c1c(C)ccc2nsnc12 -5.83%, COc1ccc(-n2c(C)c(C(C)=O)c(C(C)=O)c2C)cc1 -9.69%, COc1ccc(/C=C/C(=O)NC(=S)NCCc2ccc(OC)c(OC)c2)cc1 0.071%, O=C(O)C1CCC(=O)N(C2CCCCC2)C1c1ccccc1Cl (configuration not stated) -8.3%, O=C(CC1C(=O)NCCN1Cc1ccccc1F)NC1CCCCCC1 (configuration not stated) -11.2%, Cc1nn(-c2ccccc2Cl)c(Cl)c1/C=N/Nc1nc2ccccc2s1 8.96%, COc1ccccc1-c1nnc(SC2CCc3ccccc3NC2=O)s1 (configuration not stated) 16.7%, N#CCCn1nnc(-c2ccccc2F)n1 -4.93%, Cc1ccccc1OCC(=O)Nc1ccc2c(c1)C(=O)N(CCC(=O)O)C2=O -0.08%, O=[N+]([O-])c1ccc(Nc2ccc(F)cc2)cc1 0.888%, COc1nnc(-c2ccc(C(=O)N3C[C@@H]4C[C@H](C3)c3cccc(=O)n3C4)cc2)c2ccccc12 -9.99%, COc1ccc(S(=O)(=O)N2CCCC2)cc1C(C)C 3.89%, O=C(N1CCCCC1)N1CCN(S(=O)(=O)c2ccccc2)CC1 5.28%, CCN(C1CCS(=O)(=O)C1)S(=O)(=O)c1cccs1 (configuration not stated) -2.59%, Cc1ccnc(NC(=O)CS(=O)(=O)c2ccccc2)c1 0.818%, Cc1c(Cl)cccc1NC(=O)CS(=O)(=O)c1ccccc1 -2.14%, Cc1ccccc1OCCC(=O)OCC(=O)N1c2ccccc2NC(=O)C1(C)C -1.03%, Cc1c(-c2nc(-c3ccc(C(C)(C)C)cc3)no2)n(C)oc1=O 1.67%, CCOC(=O)c1cnc2ccc(C(=O)OC)cc2c1NCCCN1CCOCC1 -0.453%, O=C(NCc1ccncc1)c1ccc(Cl)c(S(=O)(=O)N2CCOCC2)c1 16.6%
